Five compounds from PubChem BioAssay (Tox21) can be followed below.

Unmarked numbers belong to inactive results. Inconclusive results are not listed. The source made the active and inactive calls. Unless noted, calls follow the shape of the full dose curve.

Test [1] is described as follows: Nuclear factor erythroid 2-related factor 2/antioxidant responsive element (Nrf2/ARE) small molecule agonists: qHTS cell viability counter screen in human keratinocytes (AID 1919968; active = well fitted curve in the direction sought with a large enough effect in the repeat runs; an effect the other way counts as inactive or inconclusive; also: nearly all actives have a fitted effect of over 55% in size). The method, boiled down:
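Measured as CellTiter-Fluor fluorescence, this readout tracks cytotoxicity in the same wells as the ARE-luciferase screen. HaCaT reporter cells (1,500/well) received compounds after a 5 h pre-incubation and were exposed for 23 h.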
Background: Quantitative high-throughput screening tests each substance at several concentrations.

Test [2] in a line: Nuclear factor erythroid 2-related factor 2/antioxidant responsive element (Nrf2/ARE) small molecule agonists: luciferase reporter gene qHTS assay in human keratinocytes (AID 1919969). Also: nearly all actives have a fitted effect of over 35% in size. For orientation: A reporter such as luciferase makes a cellular process visible.
Test [3] has as its target Gonadotropin-releasing hormone receptor (Homo sapiens) (UniProt P30968). Description: Human gonadotropin-releasing hormone receptor (GnRHR) small molecule agonists, calcium flux assay in GnRHR-HEK293 cells (AID 1920063). Also: nearly all actives have a fitted effect of over 35% in size. The method, boiled down: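 Fluorescence kinetics (480 nm excitation, 540 nm emission; 3 min, 1 s steps) report calcium mobilisation in human GnRHR-HEK293 cells in agonist mode. Dye incubation: 1 h, 37 C.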

In test [4] the target is KiSS-1 receptor (Homo sapiens) (UniProt Q969F8). Description: Human kisspeptin (KISS1R) small molecule agonists, calcium flux assay in KISS1R-HEK293 cells (AID 1920064; active = well fitted curve in the direction sought with a large enough effect in the repeat runs; an effect the other way counts as inactive or inconclusive). The method, boiled down:
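Measures KISS1R agonism through calcium-sensitive dye fluorescence in stably transfected HEK293 cells, read for 3 min after pin-tool compound delivery; 15-point titrations in triplicate.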

Test [5] is described as follows: G protein-coupled receptor (GPCR) small molecule agonists, calcium flux assay: HEK293 wild type cell line counter screen (AID 1920065). The method, boiled down: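 Readout: fluorescence at 480 nm excitation/540 nm emission, sampled at 1 s intervals for 3 min. Cells had been cultured 18 h, then dye-loaded 1 h at 37 C before compound or ATP addition.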
Test [6] is described as follows: p53 small molecule agonists, cell-based qHTS assay with human liver microsomes (AID 1963577).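 Also: p53 response element beta-lactamase reporter cells with liver microsomes plus NADPH.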 The essentials:
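Metabolically competent format: test substances, human liver microsomes and NADPH (both 0.5 mg/mL final) incubated with p53RE-bla cells 16 h at 37 C. Beta-lactamase reporter signal then quantified by fluorescence.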

A short description of test [7]: p53 small molecule agonists, cell-based qHTS assay with rat liver microsomes (AID 1963578). The method, boiled down:
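Each plate received p53RE-bla cells, then compound, then rat liver microsomes and NADPH (both 0.5 mg/mL final). Plates were held 16 h at 37 C, and beta-lactamase activity was detected with LiveBLAzer over 2 h.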

The nature of test [8]: p53 small molecule agonists, cell-based qHTS assay with human liver microsomes: qHTS cell viability counter screen (AID 1963579). Also: nearly all actives have a fitted effect of over 45% in size. The method, boiled down: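 Tox21 library compounds, delivered from DMSO stocks, were tested on p53RE-bla cells together with 0.5 mg/mL human liver microsomes and 0.5 mg/mL NADPH (final) over 16 h at 37 C; CellTiter-Glo luminescence served as the cytotoxicity measure.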

The nature of test [9]: p53 small molecule agonists, cell-based qHTS assay with rat liver microsomes: qHTS cell viability counter screen (AID 1963580). Also: nearly all actives have a fitted effect of over 45% in size. Also: potency is read from the fitted curve at half-maximal effect. The method, boiled down: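 p53RE-bla HCT-116 cells (4,000/well) rested 5 h at 37 C, then given Tox21 compounds in DMSO with rat liver microsomes (0.5 mg/mL final) plus NADPH (0.5 mg/mL final) for 16 h at 37 C. Viability read by CellTiter-Glo luminescence after 30 min at room temperature.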

Test [10] can be described thus: p53 small molecule agonists, cell-based qHTS assay: qHTS cell viability counter screen (AID 1963581). Also: nearly all actives have a fitted effect of over 45% in size. The method, boiled down: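 In the same plates used for the p53 bla reporter, HCT-116 cells given compounds for 16 h at 37 C received CellTiter-Glo; luminescence was recorded 30 min later at room temperature.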
Test [11] in a line: p53 small molecule agonists, cell-based qHTS assay (AID 1963582; active = well fitted activation curve with a large enough effect in the signal ratio in the repeat runs, not every such curve was filed as active; the % refers to the signal ratio). The essentials: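 Compounds are pin-transferred in DMSO onto p53RE-bla cells and incubated 16 h at 37 C. The B/G FRET beta-lactamase substrate is then applied for 2 h at RT and fluorescence recorded.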
Test [12] deals with 5-hydroxytryptamine receptor 2A (Homo sapiens) (UniProt P28223). Description: 5-hydroxytryptamine receptor 2A (HTR2A) small molecule antagonists, cell-based qHTS assay (AID 1963586). Also: nearly all actives have a fitted effect of over 45% in size. Also: potency is read from the fitted curve at half-maximal effect. The essentials: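 Antagonist-mode intracellular calcium assay: DOI (4 nM) added after 5 min compound pre-incubation at room temperature to dye-loaded HTR2A-CHO cells. Fluorescence followed for 3 min, sampled every second.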
5-hydroxytryptamine receptor 2A (Homo sapiens), sequence (P28223 whole entry, looked up): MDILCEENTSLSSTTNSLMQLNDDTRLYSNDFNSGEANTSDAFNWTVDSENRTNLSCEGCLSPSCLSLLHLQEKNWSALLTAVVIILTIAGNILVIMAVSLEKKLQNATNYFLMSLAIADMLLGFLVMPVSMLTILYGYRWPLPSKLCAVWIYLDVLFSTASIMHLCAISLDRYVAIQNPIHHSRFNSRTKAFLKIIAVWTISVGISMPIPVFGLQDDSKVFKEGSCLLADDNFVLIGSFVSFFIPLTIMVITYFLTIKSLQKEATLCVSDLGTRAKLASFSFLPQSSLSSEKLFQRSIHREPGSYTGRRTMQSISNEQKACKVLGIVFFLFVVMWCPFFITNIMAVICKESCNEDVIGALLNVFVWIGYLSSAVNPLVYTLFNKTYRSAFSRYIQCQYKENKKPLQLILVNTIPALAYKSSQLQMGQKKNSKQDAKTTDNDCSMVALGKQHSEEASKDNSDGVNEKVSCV

Test [13] has the same target. Put plainly: 5-hydroxytryptamine receptor 2A (HTR2A) small molecule agonists, cell-based qHTS assay (AID 1963587). Also: nearly all actives have a fitted effect of over 30% in size. The method, boiled down: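 HTR2A-CHO cells, plated 18 h at 37 C/5% CO2, dye-loaded 1 h at 37 C; compounds in DMSO added by pin tool (agonist mode). Intracellular calcium flux read as kinetic fluorescence on FDSS over 2 min at 1 s intervals.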
For test [14], the target named is Muscarinic acetylcholine receptor M1 (Homo sapiens) (UniProt P11229). Description: Cholinergic receptor muscarinic 1 (CHRM1) small molecule antagonists, cell-based qHTS assay (AID 1963588). Also: nearly all actives have a fitted effect of over 40% in size. The essentials: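 CHRM1-CHO calcium-flux assay, antagonist mode. Cells were seeded 18 h, dye-loaded 1 h at 37 C and given compound for 5 min at RT, then acetylcholine was added at 50nM. FDSS fluorescence was read 3 min; 15 concentrations, three runs.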
Muscarinic acetylcholine receptor M1 (Homo sapiens), sequence (P11229 whole entry, looked up): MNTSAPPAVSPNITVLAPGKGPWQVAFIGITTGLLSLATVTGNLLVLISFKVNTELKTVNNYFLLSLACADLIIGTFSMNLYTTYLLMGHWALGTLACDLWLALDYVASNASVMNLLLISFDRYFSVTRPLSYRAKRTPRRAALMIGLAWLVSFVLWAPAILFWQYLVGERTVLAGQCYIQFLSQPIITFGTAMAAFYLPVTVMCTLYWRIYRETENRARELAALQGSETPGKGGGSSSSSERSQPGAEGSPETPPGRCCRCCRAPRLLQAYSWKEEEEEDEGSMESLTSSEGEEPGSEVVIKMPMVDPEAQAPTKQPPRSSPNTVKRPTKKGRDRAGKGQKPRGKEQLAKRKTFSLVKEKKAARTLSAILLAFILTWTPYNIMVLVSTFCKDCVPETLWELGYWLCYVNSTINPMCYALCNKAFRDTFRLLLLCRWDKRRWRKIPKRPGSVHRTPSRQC

Test [15] shares this target. Put plainly: Cholinergic receptor muscarinic 1 (CHRM1) small molecule agonists, cell-based qHTS assay (AID 1963589). Also: nearly all actives have a fitted effect of over 35% in size. The essentials: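 Each compound was tested at 15 concentrations across three independent runs on dye-loaded CHO cells stably expressing human CHRM1, reading intracellular calcium fluorescence kinetically at 1 sec intervals.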
In test [16] the target is Beta-2 adrenergic receptor (Homo sapiens) (UniProt P07550). Put plainly: Adrenergic beta2 receptor (ADRB2) small molecule antagonists, cell-based qHTS assay (AID 1963592). Also: series mostly up to about 92 µM; nearly all actives have a fitted effect of over 50% in size. The method, boiled down: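 Cells (CHO, stable ADRB2 overexpression) incubated 18-20hr at 37C; compounds added from DMSO; agonist mix (1nM isoproterenol, 100uM IBMX, 25uM Ro-20-1724) added; 0.5hr RT; d2-cAMP and anti-cAMP-cryptate added; 1hr RT; 665/615 nm read.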
Beta-2 adrenergic receptor (Homo sapiens), sequence (P07550 whole entry, looked up): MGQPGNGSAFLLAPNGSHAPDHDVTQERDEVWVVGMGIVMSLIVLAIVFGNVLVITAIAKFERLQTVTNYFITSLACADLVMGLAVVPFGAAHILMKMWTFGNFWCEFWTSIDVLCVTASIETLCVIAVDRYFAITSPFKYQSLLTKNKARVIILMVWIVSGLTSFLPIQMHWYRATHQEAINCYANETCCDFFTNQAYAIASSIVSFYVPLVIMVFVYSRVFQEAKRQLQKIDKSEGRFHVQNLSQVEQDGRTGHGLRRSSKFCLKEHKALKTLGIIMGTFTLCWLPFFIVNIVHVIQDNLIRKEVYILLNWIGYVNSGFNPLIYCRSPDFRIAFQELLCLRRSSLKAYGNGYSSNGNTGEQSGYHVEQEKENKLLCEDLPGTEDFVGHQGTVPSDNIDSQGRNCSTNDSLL

Test [17] has as its target D(2) dopamine receptor (Homo sapiens) (UniProt P14416). Put plainly: Dopamine D2 receptor (DRD2) small molecule agonists, cell-based qHTS assay (AID 1963594). Also: nearly all actives have a fitted effect of over 35% in size. The method, boiled down: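 HEK293 cells stably expressing DRD2 were cultured 24 h at 37 C, then given Ro20-1724 (0.1 mM final) and compounds for 10 min at room temperature. NKH477 (200nM) was then added for 30 min. cAMP was read by HTRF.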

Test [18] can be described thus: cAMP Responsive Elements (CRE) small molecule agonists, cell-based qHTS assay (AID 1963590). The method, boiled down:
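Cell line: CRE-bla HEK 293T; medium DMEM/10% dialyzed FBS/0.1 mM NEAA/1 mM pyruvate/25 mM HEPES; 3 h compound exposure; beta-lactamase FRET readout after 2 h substrate loading at RT.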

Test [19] deals with D(2) dopamine receptor (Homo sapiens) (UniProt P14416). Description: Dopamine D2 receptor (DRD2) small molecule antagonists, cell-based qHTS assay (AID 1963595; active = well fitted inhibition curve with a large enough effect in the signal ratio in the repeat runs, with a control signal flat; the % refers to the signal ratio). The method, boiled down:
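HEK293 cells stably expressing DRD2 were preincubated with 0.1 mM Ro20-1724, then with compound for 10 min at room temperature. Cells were stimulated with 200 nM NKH477 plus 12 nM quinpirole for 30 min, and cAMP was read by HTRF.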

Test [20] is described as follows: cAMP Responsive Elements (CRE) small molecule antagonists, cell-based qHTS assay (AID 1963591; active = well fitted inhibition curve with a large enough effect in the signal ratio in the repeat runs, not every such curve was filed as active; the % refers to the signal ratio). The essentials: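 Inhibition of NKH477-driven (0.25 uM final) CRE-beta-lactamase signal in HEK293T cells, 3 h compound exposure at 37 °C, detected by FRET substrate fluorescence.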
% is scaled to controls: 0 for no effect and ±100 for the full control effect.

Gonadotropin-releasing hormone receptor (Homo sapiens), sequence (P30968 whole entry, looked up): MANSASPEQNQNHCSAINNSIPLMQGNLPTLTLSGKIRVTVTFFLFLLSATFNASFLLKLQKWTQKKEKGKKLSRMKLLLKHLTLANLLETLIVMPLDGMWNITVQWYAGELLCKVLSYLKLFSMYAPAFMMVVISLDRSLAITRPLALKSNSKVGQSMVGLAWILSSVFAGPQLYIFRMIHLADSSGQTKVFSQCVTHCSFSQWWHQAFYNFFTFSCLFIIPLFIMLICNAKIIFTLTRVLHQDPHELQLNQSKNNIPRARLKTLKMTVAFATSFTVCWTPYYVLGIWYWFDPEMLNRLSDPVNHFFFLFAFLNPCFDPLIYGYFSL
D(2) dopamine receptor (Homo sapiens), sequence (P14416 whole entry, looked up): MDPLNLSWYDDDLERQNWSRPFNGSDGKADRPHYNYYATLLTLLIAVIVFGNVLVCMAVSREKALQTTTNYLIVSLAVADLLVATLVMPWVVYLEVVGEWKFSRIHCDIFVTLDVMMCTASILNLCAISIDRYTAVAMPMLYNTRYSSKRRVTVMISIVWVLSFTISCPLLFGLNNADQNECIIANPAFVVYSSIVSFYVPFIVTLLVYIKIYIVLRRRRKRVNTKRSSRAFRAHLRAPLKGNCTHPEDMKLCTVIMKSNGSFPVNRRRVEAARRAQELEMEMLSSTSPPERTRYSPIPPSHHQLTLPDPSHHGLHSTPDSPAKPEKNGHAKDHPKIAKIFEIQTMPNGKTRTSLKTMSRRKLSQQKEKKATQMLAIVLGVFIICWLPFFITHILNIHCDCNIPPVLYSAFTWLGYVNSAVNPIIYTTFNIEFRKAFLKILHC
KiSS-1 receptor (Homo sapiens), sequence (Q969F8 whole entry, looked up): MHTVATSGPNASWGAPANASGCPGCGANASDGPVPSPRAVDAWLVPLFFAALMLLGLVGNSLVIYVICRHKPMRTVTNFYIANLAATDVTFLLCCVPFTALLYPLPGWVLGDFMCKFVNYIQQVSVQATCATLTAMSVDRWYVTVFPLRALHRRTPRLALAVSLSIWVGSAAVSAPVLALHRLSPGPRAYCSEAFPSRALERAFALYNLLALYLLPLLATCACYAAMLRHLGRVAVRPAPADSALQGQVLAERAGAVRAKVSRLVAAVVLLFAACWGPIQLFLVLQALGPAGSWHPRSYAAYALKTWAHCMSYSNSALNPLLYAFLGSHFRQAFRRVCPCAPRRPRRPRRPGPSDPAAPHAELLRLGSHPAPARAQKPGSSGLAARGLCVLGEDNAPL

For `CC(C)=C1CC[C@@H](C)CC1=O`, the Potency entry in [1], in [2], in test [3], in test [4], in test [5] and in test [6] was “inactive” throughout. Moreover, the Potency entry in test [7], in test [8], in [9], in test [10], in [11] and in [12] was “inactive” each time. In addition, the Potency entry in test [13], in test [14], in [15], in test [16] and in test [17] was “inactive” in each case.
Take `Cc1cc(O)c(Cl)cc1C`: the Potency entry in test [1], in test [2], in test [3], in [4], in test [5] and in test [6] was “inactive” in each case. Besides, the Potency result in [7], in test [8], in test [9], in [10], in test [11] and in test [12] was “inactive” in each case. Further, the Potency entry in test [13], in test [14], in test [15], in test [18], in test [16] and in test [17] was “inactive” in each case. Besides, the Potency result in test [19] is “inactive”.
In the case of `O=c1c(-c2ccc(O)cc2)coc2cc(O)ccc12`, the Potency entry in [1], in test [2], in [3], in test [4], in test [5] and in [6] was “inactive” in each case. Moreover, the Potency entry in test [7], in test [8], in test [10], in [11], in [13] and in test [14] was “inactive” each time. The Potency entry in test [15], in [20], in test [16], in [17] and in test [19] was “inactive” in each case. Also, the values for the Potency in test [9] and in test [12] were 10.1 µM (active) and 33.4 µM (active), respectively.
Regarding `Nc1ccc(Oc2ccc(Cl)cc2)cc1`, the Potency entry in [1], in [2], in test [3], in [4], in [5] and in test [6] was “inactive” in each case. Besides, the Potency result in test [7], in test [8], in test [9], in test [10], in test [11] and in test [12] was “inactive” in each case. In addition, the Potency result in test [13], in test [14], in test [15], in [18], in test [16] and in [17] was “inactive” in each case. The Potency result in test [19] is “inactive”.
In the case of `Cc1cc(C)c(N=Nc2c(O)c(S(=O)(=O)O)cc3cc(S(=O)(=O)O)ccc23)cc1C`, the activity change, negative = cytotoxicity in test [1] was -4.24% [at 8.39 µM]; in test [8] it was 0.236% [at 5.99 µM]; in test [9] it was -1.53% [at 5.99 µM]; in test [10], -0.59% [at 5.99 µM]. In test [2], the activity, positive = activation is -2.39% [at 8.39 µM]. In addition, the activity change in test [3] is 0.758% [at 5.22 µM, hits give high values]. Besides, the activation in test [4] is 0.221% [at 6.97 µM]; in test [5], -0.909% [at 5.23 µM]; in test [6], -0.355% [at 5.99 µM]; in test [7] it was 0.887% [at 5.99 µM]; in test [11], 0.0696% [at 5.99 µM]; in test [13] it was -1.44% [at 7.02 µM]. Also, the activation in [15] was -0.143% [at 6.97 µM]; in [17] it was 4.98% [at 8.39 µM]. The activity, negative = inhibition is -22.1% [at 5.62 µM] in test [12] and 26.6% [at 5.58 µM] in test [14]. The activity change, negative = inhibition in test [20] is -0.183% [at 8.39 µM]; in test [16] it was -5.6% [at 8.39 µM]; in test [19], 0.169% [at 8.38 µM].
